# The supplement of paper PMC8699584
# Values joined by “and” are separate entries in the source; they are usually repeats but may differ in a detail not shown here. Equal values may be shown once. ± gives the standard deviation of the averaged measurements.
# Experiments:
# Molm13 = assay: cell viability relative to DMSO control (bortezomib = 0%); higher = less growth inhibition; conditions: 10 nM; 72 h
# In short: (§1)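 FLT3-ITD+ acute myeloid leukemia cells were dispensed onto a library of 679 approved and investigational compounds in 384-well plates, at 1000 cells per well in 50 µL and a single 10 nM dose, for 72 h. The screen was run in duplicate. Cell viability was read by CellTiter-Glo luminescence on an EnVision reader. Values were converted to percentages by per-plate linear regression between DMSO-treated cells (100%) and positive-control-treated cells (0%).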
# Mv4-11 = assay: as above; conditions: 10 nM; 72 h
# In short: as §1
SMILES,cell viability (Molm13),cell viability (Mv4-11)
CCCS(=O)(=O)Nc1ccc(F)c(C(=O)c2c[nH]c3ncc(Cl)cc23)c1F,104 ± 8.2%,135 ± 12%
"COC1=CC(=O)c2ccccc2C1=O [2-Methoxy-1,4-naphthoquinone]",94.66 ± 0.11%,98.6 ± 9.1%
CCCCCCCCCCCCCCCCOP(=O)([O-])OCC[N+](C)(C)C [Miltefosine],76.2 ± 20%,102 ± 7.5%
Nc1nc(NC2CC2)cc(-c2cccc(Cl)c2Cl)n1,115 ± 8.1%,96.9 ± 4.4%
C[C@@H](N)[C@H]1CC[C@H](C(=O)Nc2ccncc2)CC1,93.8% and 107%,100% and 112%
O=C(NC(NC(=S)Nc1ccc(F)c([N+](=O)[O-])c1)C(Cl)(Cl)Cl)C(c1ccccc1)c1ccccc1 (centres undefined),109 ± 8.2%,104.1 ± 0.92%
COc1cc2ncnc(Nc3cccc(Br)c3)c2cc1OC,93.4% and 102%,99.1% and 113%
N#CCC(=O)NN [Cyanoacetohydrazide],128 ± 1.3%,109 ± 22%
Cc1ccc2c(Nc3ccc(Cl)cc3)nccc2c1Nc1ncccc1-c1ncnc2nc[nH]c12 [B-Raf inhibitor 1],98.9 ± 11%,107.5 ± 0.62%
Cn1cnc(N)c2ncnc1-2 [3-Methyladenine (3-MA)],98.3 ± 1.7%,77.5 ± 24%
N#CC(=C(/N)Sc1ccccc1N)/C(C#N)=C(\N)Sc1ccccc1N,99.3 ± 16%,104 ± 7%
CC(=O)O[C@H]1C(=O)[C@@]2(C)[C@H]([C@H](OC(=O)c3ccccc3)[C@]3(O)C[C@H](OC(=O)[C@H](O)[C@@H](NC(=O)c4ccccc4)c4ccccc4)C(C)=C1C3(C)C)[C@]1(OC(C)=O)CO[C@@H]1C[C@@H]2O [Paclitaxel],-2.33 ± 4.8%,-3.89 ± 0.25%
